PubChem BioAssay (Tox21)
A number with no mark means an inactive call. Results filed as inconclusive are left out. A call without a number means that no potency is given here. Active and inactive are the calls of the source. Unless noted, the call rests on the fitted dose curve.

Key:
[1] = Nuclear factor erythroid 2-related factor 2/antioxidant responsive element (Nrf2/ARE) small molecule agonists: qHTS cell viability counter screen in human keratinocytes (AID 1919968; active means well fitted curve in the direction sought with a large enough effect in the repeat runs; an effect the other way counts as inactive or inconclusive; further: nearly all actives have a fitted effect of over 55% in size)
In short: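 Stably transfected HaCaT (KeratinoSens), 1,500/well. Test agents in DMSO were applied for 23 h, 37 C/5% CO2. CellTiter-Fluor was incubated 1 h before the fluorescence read.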

[2] = Nuclear factor erythroid 2-related factor 2/antioxidant responsive element (Nrf2/ARE) small molecule agonists: luciferase reporter gene qHTS assay in human keratinocytes (AID 1919969); further: nearly all actives have a fitted effect of over 35% in size; further: potency means the concentration at half of the fitted maximal effect
[3] = target: Gonadotropin-releasing hormone receptor (Homo sapiens) (UniProt P30968); assay: Human gonadotropin-releasing hormone receptor (GnRHR) small molecule agonists, calcium flux assay in GnRHR-HEK293 cells (AID 1920063); further: nearly all actives have a fitted effect of over 35% in size
In short: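 Stable human GnRHR HEK293 line. 18 h plating, then calcium dye for 1 h at 37 C. Agonist-mode compound addition from DMSO stocks; fluorescence monitored 3 min.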

[4] = target: KiSS-1 receptor (Homo sapiens) (UniProt Q969F8); assay: Human kisspeptin (KISS1R) small molecule agonists, calcium flux assay in KISS1R-HEK293 cells (AID 1920064; active means well fitted curve in the direction sought with a large enough effect in the repeat runs; an effect the other way counts as inactive or inconclusive)
In short: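 After overnight (18 h) culture at 37 C/5% CO2, human KISS1R-HEK293 cells received calcium dye for 1 h, then test compound; emission at 540 nm (excitation 480 nm) was tracked for 3 min.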

[5] = G protein-coupled receptor (GPCR) small molecule agonists, calcium flux assay: HEK293 wild type cell line counter screen (AID 1920065)
In short: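 Following 18 h incubation at 37 C/5% CO2, plates got calcium dye for 1 h; compounds, ATP or DMSO were then pinned in and fluorescence followed kinetically (480/540 nm).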

[6] = p53 small molecule agonists, cell-based qHTS assay with rat liver microsomes (AID 1963578)
In short: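 Agonist mode in p53RE-bla reporter cells, with compounds co-incubated 16 h at 37 C alongside 0.5 mg/mL rat liver microsomes and 0.5 mg/mL NADPH (final), followed by a 2 h LiveBLAzer detection step.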

[7] = p53 small molecule agonists, cell-based qHTS assay: qHTS cell viability counter screen (AID 1963581); further: nearly all actives have a fitted effect of over 45% in size
In short: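 qHTS counter screen: 16 h compound exposure at 37 C of p53RE-bla HCT-116 cells (4,000 per well, seeded 5 h prior), cell viability by ATP luminescence.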

[8] = p53 small molecule agonists, cell-based qHTS assay (AID 1963582; active means well fitted activation curve with a large enough effect in the signal ratio in the repeat runs, not every such curve was filed as active; the % refers to the signal ratio)
In short: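 Measured: fluorescence from cleaved LiveBLAzer substrate. System: p53RE-bla cells, 16 h compound treatment at 37 C, 2 h substrate step at room temperature.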

[9] = cAMP Responsive Elements (CRE) small molecule agonists, cell-based qHTS assay (AID 1963590)
In short: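 Test agents in DMSO were incubated 3 h at 37 C/5% CO2 with CRE-bla HEK 293T cells seeded 18 h earlier; LiveBLAzer B/G FRET substrate was added and read after 2 h at room temperature.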

[10] = cAMP Responsive Elements (CRE) small molecule antagonists, cell-based qHTS assay (AID 1963591; active means well fitted inhibition curve with a large enough effect in the signal ratio in the repeat runs, not every such curve was filed as active; the % refers to the signal ratio)
In short: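 Reporter line CRE-bla HEK 293T in dialyzed-FBS DMEM; cells preincubated 18 h, treated 3 h with compound plus NKH477 (0.25 uM final); LiveBLAzer FRET, 2 h RT.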

[11] = target: Beta-2 adrenergic receptor (Homo sapiens) (UniProt P07550); assay: Adrenergic beta2 receptor (ADRB2) small molecule antagonists, cell-based qHTS assay (AID 1963592); further: series mostly up to about 92 µM; nearly all actives have a fitted effect of over 50% in size
In short: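 Assay format: CHO-ADRB2 cells, 18-20hr seeding at 37C/5% CO2, then compound plus 1nM isoproterenol agonist mix for 0.5hr RT. Homogeneous time-resolved fluorescence cAMP detection after 1hr, expressed as 665/615 nm ratio.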

[12] = target: D(2) dopamine receptor (Homo sapiens) (UniProt P14416); assay: Dopamine D2 receptor (DRD2) small molecule agonists, cell-based qHTS assay (AID 1963594); further: nearly all actives have a fitted effect of over 35% in size
In short: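 HEK293 cells stably expressing human DRD2, pre-treated with PDE inhibitor Ro20-1724 (0.1 mM final) and compound 10 min at room temperature, then stimulated with NKH477 (200nM […]) for 30 min. cAMP read by HTRF (665/620 nm).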

[13] = target: D(2) dopamine receptor (Homo sapiens) (UniProt P14416); assay: Dopamine D2 receptor (DRD2) small molecule antagonists, cell-based qHTS assay (AID 1963595; active means well fitted inhibition curve with a large enough effect in the signal ratio in the repeat runs, with a control signal flat; the % refers to the signal ratio)
In short: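 Antagonist mode in DRD2-HEK293 cells: after compound addition with 0.1 mM Ro20-1724, cells received quinpirole (12 nM) and NKH477 (200 nM) for 30 min at room temperature; HTRF cAMP read after 1 h detection.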

[14] = target: 5-hydroxytryptamine receptor 2A (Homo sapiens) (UniProt P28223); assay: 5-hydroxytryptamine receptor 2A (HTR2A) small molecule antagonists, cell-based qHTS assay (AID 1963586); further: nearly all actives have a fitted effect of over 45% in size
In short: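 CHO cells stably expressing human HTR2A were plated for 18 h at 37 C, then loaded with calcium dye for 1 h. Compounds were preincubated 5 min at room temperature before DOI (4 nM solution) was added. Kinetic fluorescence was read for 3 min.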

[15] = target: 5-hydroxytryptamine receptor 2A (Homo sapiens) (UniProt P28223); assay: 5-hydroxytryptamine receptor 2A (HTR2A) small molecule agonists, cell-based qHTS assay (AID 1963587); further: nearly all actives have a fitted effect of over 30% in size
In short: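 CHO cells stably expressing human HTR2A, plated 18 h, loaded with calcium dye 1 h at 37 C. Agonist mode: compounds added and intracellular calcium fluorescence recorded kinetically for 2 min at 1 sec intervals.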

[16] = target: Muscarinic acetylcholine receptor M1 (Homo sapiens) (UniProt P11229); assay: Cholinergic receptor muscarinic 1 (CHRM1) small molecule antagonists, cell-based qHTS assay (AID 1963588); further: nearly all actives have a fitted effect of over 40% in size; further: potency means the concentration at half of the fitted maximal effect
In short: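 Compounds were tested at 15 concentrations in three independent runs. Dye-loaded CHRM1-CHO cells were exposed 5 min at room temperature before stimulation by acetylcholine added at 50nM. Intracellular calcium was read kinetically on FDSS for 3 min.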

[17] = target: Muscarinic acetylcholine receptor M1 (Homo sapiens) (UniProt P11229); assay: Cholinergic receptor muscarinic 1 (CHRM1) small molecule agonists, cell-based qHTS assay (AID 1963589); further: nearly all actives have a fitted effect of over 35% in size
In short: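 Kinetic fluorescence (1 s intervals) of calcium-sensitive dye in human M1 CHO cells after compound addition; cells pre-incubated 18 h at 37 C/5% CO2 and dye-loaded 1 h.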

[18] = p53 small molecule agonists, cell-based qHTS assay with rat liver microsomes: qHTS cell viability counter screen (AID 1963580); further: nearly all actives have a fitted effect of over 45% in size
In short: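 Cytotoxicity counter screen: intracellular ATP measured by CellTiter-Glo luminescence in the same wells as the beta-lactamase reporter read, on HCT-116 p53RE-bla cells exposed 16 h at 37 C to compounds with rat liver microsomes and NADPH, each 0.5 mg/mL final.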

[19] = p53 small molecule agonists, cell-based qHTS assay with human liver microsomes: qHTS cell viability counter screen (AID 1963579); further: nearly all actives have a fitted effect of over 45% in size
In short: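 Metabolically activated exposure: compounds, human liver microsomes and NADPH (0.5 mg/mL final apiece) were added to p53RE-bla cells seeded 5 h earlier, left 16 h at 37 C, and then assessed for viability by CellTiter-Glo luminescence.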

[20] = target: Beta-2 adrenergic receptor (Homo sapiens) (UniProt P07550); assay: Adrenergic beta2 receptor (ADRB2) small molecule agonists, cell-based qHTS assay (AID 1963593);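 further: CHO cells stably overexpressing human ADRB2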
In short: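 CHO cells stably over-expressing ADRB2 were plated overnight at 37C, then dosed with compounds plus a stimulation mix containing 100uM IBMX and 25uM Ro-20-1724 for 0.5hr at room temperature. cAMP was measured by HTRF competition, 1hr.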

Chain of 5-hydroxytryptamine receptor 2A (Homo sapiens) (P28223 whole entry, looked up): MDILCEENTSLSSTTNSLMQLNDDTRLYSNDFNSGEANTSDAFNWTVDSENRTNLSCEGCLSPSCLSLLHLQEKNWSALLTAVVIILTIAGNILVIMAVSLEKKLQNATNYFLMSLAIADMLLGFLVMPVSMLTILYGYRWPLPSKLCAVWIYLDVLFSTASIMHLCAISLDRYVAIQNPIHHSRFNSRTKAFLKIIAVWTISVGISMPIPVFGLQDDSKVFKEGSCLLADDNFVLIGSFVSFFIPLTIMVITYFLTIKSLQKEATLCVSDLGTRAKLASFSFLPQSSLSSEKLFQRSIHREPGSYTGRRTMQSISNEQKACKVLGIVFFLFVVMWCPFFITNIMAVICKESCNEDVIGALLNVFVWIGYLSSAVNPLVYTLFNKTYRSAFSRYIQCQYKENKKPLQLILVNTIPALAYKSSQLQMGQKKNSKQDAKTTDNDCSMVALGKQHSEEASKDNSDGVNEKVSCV
Chain of D(2) dopamine receptor (Homo sapiens) (P14416 whole entry, looked up): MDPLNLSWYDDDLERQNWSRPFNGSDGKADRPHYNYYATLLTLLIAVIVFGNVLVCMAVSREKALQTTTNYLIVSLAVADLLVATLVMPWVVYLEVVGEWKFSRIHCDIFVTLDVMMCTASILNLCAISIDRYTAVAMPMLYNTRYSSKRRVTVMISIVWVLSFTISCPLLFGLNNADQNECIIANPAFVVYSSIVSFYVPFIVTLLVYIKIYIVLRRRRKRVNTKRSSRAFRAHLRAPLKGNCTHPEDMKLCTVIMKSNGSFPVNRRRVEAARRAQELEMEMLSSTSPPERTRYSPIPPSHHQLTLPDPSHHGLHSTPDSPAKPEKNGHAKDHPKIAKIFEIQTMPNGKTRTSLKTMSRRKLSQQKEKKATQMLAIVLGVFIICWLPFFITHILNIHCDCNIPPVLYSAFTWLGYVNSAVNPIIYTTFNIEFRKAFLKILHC
Chain of Gonadotropin-releasing hormone receptor (Homo sapiens) (P30968 whole entry, looked up): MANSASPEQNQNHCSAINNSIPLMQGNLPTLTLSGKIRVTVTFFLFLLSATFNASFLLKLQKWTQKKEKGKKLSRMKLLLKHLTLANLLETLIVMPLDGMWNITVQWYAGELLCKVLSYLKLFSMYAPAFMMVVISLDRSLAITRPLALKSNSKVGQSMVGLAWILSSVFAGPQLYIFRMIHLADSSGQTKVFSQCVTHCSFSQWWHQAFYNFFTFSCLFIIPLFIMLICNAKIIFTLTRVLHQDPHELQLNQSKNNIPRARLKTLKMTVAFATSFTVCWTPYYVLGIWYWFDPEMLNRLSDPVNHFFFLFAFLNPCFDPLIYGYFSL
Chain of Beta-2 adrenergic receptor (Homo sapiens) (P07550 whole entry, looked up): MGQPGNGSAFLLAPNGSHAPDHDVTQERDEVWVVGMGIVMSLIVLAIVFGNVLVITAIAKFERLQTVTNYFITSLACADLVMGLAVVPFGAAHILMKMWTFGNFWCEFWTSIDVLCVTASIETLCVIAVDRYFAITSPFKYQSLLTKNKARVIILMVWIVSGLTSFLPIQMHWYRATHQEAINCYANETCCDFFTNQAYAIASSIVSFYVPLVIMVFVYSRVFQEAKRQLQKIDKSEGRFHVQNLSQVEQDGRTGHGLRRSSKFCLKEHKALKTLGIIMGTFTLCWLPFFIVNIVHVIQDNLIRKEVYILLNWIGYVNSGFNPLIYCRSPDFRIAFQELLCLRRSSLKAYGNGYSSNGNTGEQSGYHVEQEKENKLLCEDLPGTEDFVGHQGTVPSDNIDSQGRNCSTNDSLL
Chain of KiSS-1 receptor (Homo sapiens) (Q969F8 whole entry, looked up): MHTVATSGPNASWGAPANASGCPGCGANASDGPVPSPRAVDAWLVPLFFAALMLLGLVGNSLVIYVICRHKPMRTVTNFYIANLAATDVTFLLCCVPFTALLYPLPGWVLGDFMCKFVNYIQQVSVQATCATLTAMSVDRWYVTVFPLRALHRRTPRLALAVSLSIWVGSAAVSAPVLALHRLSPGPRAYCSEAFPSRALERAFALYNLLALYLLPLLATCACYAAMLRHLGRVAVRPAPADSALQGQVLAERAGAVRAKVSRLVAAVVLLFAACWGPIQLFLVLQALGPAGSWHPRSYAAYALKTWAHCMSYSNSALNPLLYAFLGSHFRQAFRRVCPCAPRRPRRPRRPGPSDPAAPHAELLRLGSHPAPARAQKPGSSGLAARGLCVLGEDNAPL
Chain of Muscarinic acetylcholine receptor M1 (Homo sapiens) (P11229 whole entry, looked up): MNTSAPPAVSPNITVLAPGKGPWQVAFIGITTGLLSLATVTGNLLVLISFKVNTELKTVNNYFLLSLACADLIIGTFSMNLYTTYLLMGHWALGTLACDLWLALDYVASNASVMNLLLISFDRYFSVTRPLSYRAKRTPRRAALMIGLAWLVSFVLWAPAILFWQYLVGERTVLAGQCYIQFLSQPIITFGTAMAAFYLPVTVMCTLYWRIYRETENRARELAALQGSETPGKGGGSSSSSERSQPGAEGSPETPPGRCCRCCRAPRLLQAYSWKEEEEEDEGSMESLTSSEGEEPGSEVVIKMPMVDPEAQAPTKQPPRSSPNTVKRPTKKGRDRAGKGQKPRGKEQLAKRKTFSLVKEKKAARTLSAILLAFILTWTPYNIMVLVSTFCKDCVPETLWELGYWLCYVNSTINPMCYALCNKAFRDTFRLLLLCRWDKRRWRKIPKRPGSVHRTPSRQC

| Compound | Potency [1] | Potency [2] | Potency [3] | Potency [4] | Potency [5] | Potency [6] | Potency [7] | Potency [8] | Potency [9] | Potency [10] | Potency [11] | Potency [12] | Potency [13] | Potency [14] | Potency [15] | Potency [16] | Potency [17] | Potency [18] | Potency [19] | Potency [20] |
| --- | --- | --- | --- | --- | --- | --- | --- | --- | --- | --- | --- | --- | --- | --- | --- | --- | --- | --- | --- | --- |
| NC(=O)CS(=O)C(c1ccccc1)c1ccccc1 (stereo unspecified) | inactive | inactive | inactive | inactive | inactive | inactive | inactive | inactive | inactive | inactive | inactive | inactive | inactive |  |  |  |  |  |  |  |
| Cc1nnc(-c2ccccc2)c(=O)n1N | inactive | inactive | inactive | inactive | inactive | inactive | inactive | inactive | inactive | inactive | inactive | inactive | inactive | inactive | inactive | inactive | inactive |  |  |  |
| CCOC(=O)COc1cc(-c2nn(C)c(OC(F)F)c2Cl)c(F)cc1Cl | inactive | inactive | inactive | inactive | inactive | inactive | inactive |  |  |  |  |  | inactive |  | inactive |  | inactive | inactive |  |  |
| ClC(Br)Br | inactive | inactive | inactive | inactive | inactive | inactive | inactive | inactive | inactive | inactive |  | inactive | inactive |  |  | inactive | inactive |  | inactive | inactive |
| CC(Cl)(Cl)[N+](=O)[O-] | inactive | inactive | inactive | inactive | inactive | inactive | inactive | inactive | inactive |  | inactive | inactive | inactive | inactive | inactive | inactive | inactive |  | inactive |  |
| Clc1ccccc1 | inactive | inactive | inactive | inactive | inactive |  | inactive |  | inactive | inactive | inactive | inactive | inactive | inactive | inactive | inactive | inactive | inactive | inactive | inactive |
| ClCCCCBr | inactive | inactive | inactive | inactive | inactive |  | inactive |  | inactive | inactive | inactive | inactive |  | inactive | inactive | inactive | inactive | inactive | inactive | inactive |
| O=CC=O | inactive | inactive | inactive | inactive | inactive |  | inactive |  | inactive | inactive | inactive | inactive | inactive | inactive | inactive | inactive | inactive | inactive | inactive |  |
| CC(C)(C)c1ccc(CCOc2ncnc3ccccc23)cc1 | inactive | inactive | inactive | inactive | inactive |  | inactive |  | inactive | inactive | inactive | inactive | inactive | inactive | inactive | inactive | inactive | inactive | inactive |  |
| CCOC1Oc2ccc(OS(C)(=O)=O)cc2C1(C)C (stereo unspecified) | inactive | inactive | inactive | inactive | inactive |  | inactive |  |  | inactive | inactive | inactive | inactive | inactive | inactive | inactive | inactive | inactive | inactive | inactive |
| CC[C@H](O)C(C[C@H](C)N(C)C)(c1ccccc1)c1ccccc1 | inactive | inactive | inactive | inactive | inactive |  | inactive |  | inactive | inactive | inactive | inactive | inactive | inactive | inactive | 34.1 µM (active) | inactive | inactive | inactive | inactive |
| CCC(C)(C)c1cc(-n2nc3ccccc3n2)c(O)c(C(C)(C)CC)c1 | inactive | inactive | inactive | inactive | inactive |  | inactive |  | inactive | inactive | inactive | inactive | inactive | inactive | inactive | 0.0956 µM (active) | inactive | inactive | inactive | inactive |
| C=C(C)C(=O)OCCCCOC(=O)C(=C)C | inactive | inactive | inactive | inactive | inactive |  | inactive |  | inactive | inactive | inactive | inactive | inactive | inactive | inactive | inactive | inactive | inactive | inactive | inactive |
| O=S(=O)(O)F | inactive | inactive | inactive | inactive | inactive |  | inactive |  | inactive | inactive | inactive | inactive | inactive | inactive | inactive | inactive | inactive | inactive | inactive |  |
| ClCc1ccccc1Cl | inactive | inactive | inactive | inactive | inactive |  | inactive |  | inactive |  | inactive | inactive | inactive | inactive | inactive | inactive | inactive | inactive | inactive |  |
| C[C@]12CC[C@@H]3c4ccc(OC(=O)N(CCCl)CCCl)cc4CC[C@H]3[C@@H]1CC[C@@H]2O | inactive | inactive | inactive | inactive | inactive |  | inactive |  | inactive | inactive |  | inactive | inactive | inactive | inactive | inactive | inactive | inactive | inactive | inactive |
| CN(C)C1CSSSC1 | inactive | 61.1 µM (active) | inactive | inactive | inactive |  | inactive |  | inactive |  | inactive | inactive | inactive | inactive | inactive | inactive | inactive | inactive | inactive | inactive |
